Measured values published in PubChem BioAssay (EPA / NIEHS).
Active and inactive are the calls of the source. The calls were made as follows: active = hit-call score of the fitted dose curve at least 0.9, where 1 is the maximum; inactive = score below 0.9.

Columns and labels:
Conditions in all cases: mRNA level, 48 h; actives raise or lower the signal
[1] = read-out: Potassium channel subfamily K member 1 (KCNK1), KCNK1 (gene 3775); assay: LTEA_HepaRG_KCNK1: Life Technologies and Expression Analysis (LTEA) Assay for Potassium channel subfamily K member 1 (KCNK1) using HepaRG (AID 2283511)
Summary of the method: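 Human HepaRG cultures receive test chemicals for 48 h in 0.5% DMSO, top concentration 100 uM with half-log dilutions. Induction or suppression of KCNK1 mRNA relative to DMSO is derived by bidirectional fitting of qRT-PCR data.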

[2] = read-out: Keratin 19 (KRT19), KRT19 (gene 3880); assay: LTEA_HepaRG_KRT19: Life Technologies and Expression Analysis (LTEA) Assay for Keratin 19 (KRT19) using HepaRG (AID 2283512)
Summary of the method: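 KRT19 transcript levels, measured by Fluidigm qRT-PCR against three housekeeping genes, are fitted for gain or loss of signal relative to DMSO. Human HepaRG cells receive test chemicals (top 100 uM, half-log steps, 0.5% DMSO) for 48 hours.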

[3] = read-out: JUN Transcription Factor, JUN (gene 3725); assay: LTEA_HepaRG_JUN: Life Technologies and Expression Analysis (LTEA) Assay for JUN Transcription Factor using HepaRG (AID 2283513)
Experimental: (§1) LTEA_HepaRG is a cell based, multiplexed-readout assay that uses HepaRG, a human liver cell line, with measurements taken at 48 hours after chemical dosing on a 96-well plate.LTEA_HepaRG_JUN is one of 102 assay component(s) measured in the LTEA HepaRG cell culture assay. It is a marker of Cell proliferation, survival, death.Data from the assay component LTEA_HepaRG_JUN was analyzed into 1 endpoint. This assay endpoint, LTEA_HepaRG_JUN, was analyzed with bidirectional fitting relative to DMSO as the negative control and baseline of activity. Using a type of inducible reporter, measures of mRNA induction for gain or loss-of-signal activity can be used to understand regulation of transcription factor activity. To generalize the intended target to other relatable targets, this assay endpoint is annotated to the dna binding intended target family, where the subfamily is basic leucine zipper.
(§2) A total of 1060 chemcials from the ToxCast library were tested in eight-point concentration-response experiments. Cell culture and cytotoxicity assays were conducted at Thermo Fisher Scientific's Custom Services facility (Madison, WI). […] Fluidigm's 96.96 Dynamic ArrayTM (Fluidigm, Amsterdam, the Netherlands) technology was used for gene expression analyses by quantitative reverse transcription polymerase chain reaction (qRT-PCR, performed by Quintiles/Expression Analysis, Durham, NC)89. […]

[4] = read-out: Lipase C (LIPC), LIPC (gene 3990); assay: LTEA_HepaRG_LIPC: Life Technologies and Expression Analysis (LTEA) Assay for Lipase C (LIPC) using HepaRG (AID 2283514)
Summary of the method: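 In this multiplexed gene-expression screen, human HepaRG cultures received test chemicals for 48 h across eight concentrations with 100 uM highest, in duplicate. Values reflect LIPC mRNA induction or suppression versus DMSO vehicle, from normalized qRT-PCR.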

[5] = read-out: Lipoprotein lipase (LPL), LPL (gene 4023); assay: LTEA_HepaRG_LPL: Life Technologies and Expression Analysis (LTEA) Assay for Lipoprotein lipase (LPL) using HepaRG (AID 2283515)
Summary of the method: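 Concentration-response testing used half-log steps from 100 uM in 0.5% DMSO on human HepaRG cells, 48 h, duplicate wells. Phenobarbital 1 mM served as induction control; LPL mRNA was normalized to ACTB, GAPDH, POLR2A.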

[6] = read-out: MicroRNA 122 (MIR122), gene 406906; assay: LTEA_HepaRG_MIR122: Life Technologies and Expression Analysis (LTEA) Assay for MicroRNA 122 (MIR122) using HepaRG (AID 2283516); also: the transcript read is the microRNA miR-122
Summary of the method: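 qRT-PCR read-out (TaqMan, Fluidigm array), normalized to three housekeeping genes; HepaRG cells dosed 48 h at 8 concentrations up to 100 uM in 0.5% DMSO, duplicate; gain or loss fitted against DMSO baseline.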

[7] = read-out: matrix metalloproteinase-10 (MMP10), MMP10 (gene 4319); assay: LTEA_HepaRG_MMP10: Life Technologies and Expression Analysis (LTEA) Assay for matrix metalloproteinase-10 (MMP10) using HepaRG (AID 2283517)
Summary of the method: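 In differentiated HepaRG cultures kept in 0.5% DMSO, test chemicals act for 48 h over an eight-point range with a top dose of 100 uM. Expression is then quantified by TaqMan RT-PCR against ACTB, GAPDH and POLR2A.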

MYC, MYC (gene 4609) = assay: LTEA_HepaRG_MYC: Life Technologies and Expression Analysis (LTEA) Assay for MYC using HepaRG (AID 2283518)
Experimental: as §1, with “plate.LTEA_HepaRG_MYC” for “plate.LTEA_HepaRG_JUN”, “LTEA_HepaRG_MYC” for “LTEA_HepaRG_JUN”, “LTEA_HepaRG_MYC,” for “LTEA_HepaRG_JUN,”, “basic helix-loop-helix” for “basic”
as §2

[8] = read-out: matrix metalloproteinase-3 (MMP3), MMP3 (gene 4314); assay: LTEA_HepaRG_MMP3: Life Technologies and Expression Analysis (LTEA) Assay for matrix metalloproteinase-3 (MMP3) using HepaRG (AID 2283519)
Summary of the method: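 Human liver HepaRG cultures received chemicals (top concentration 100 uM, 0.5% DMSO) for 48 h in duplicate. MMP3 mRNA induction or loss was then assessed via TaqMan qRT-PCR with housekeeping-gene normalisation.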

[9] = read-out: Paternally Expressed 10 (PEG10), PEG10 (gene 23089); assay: LTEA_HepaRG_PEG10: Life Technologies and Expression Analysis (LTEA) Assay for Paternally Expressed 10 (PEG10) using HepaRG (AID 2283520)
Summary of the method: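 qRT-PCR read-out: PEG10 mRNA normalised to three housekeeping genes, fitted bidirectionally against 0.5% DMSO vehicle. HepaRG cells received test chemicals for 48 h in serum-free induction medium, 8 points, top 100 uM, half-log steps.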

Measured: outcome

O=C(O)c1ccc([N+](=O)[O-])cc1
inactive: all assays above
